PubChem BioAssay
The source made the active and inactive calls. Unless noted, no rule for the calls is given here.

Key:
[1] = system: Wnt5a (protein binding on small-molecule microarray); experiment: Wnt5a binders on small-molecule microarray, primary screen, biophysical, 635/667 nm fluorescence (AID 1142); conditions: 635 nm fluorescence, higher = more signal;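 also: fluorescence read at 667 nm with signal to noise per printed feature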
[2] = cell viability in Huh7 cells, primary screen, cytotoxicity control for HCV replication inhibitor project, CellTiter-Glo luminescence, basal, 48 h (AID 1143); conditions: Huh7 HCV replicon, higher = more signal, called active from +8 up or from −8 down;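 also: Huh7 hepatoma cells carrying a hepatitis C replication reporter with no stimulus; test concentration not given here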
[3] = P. aeruginosa biofilm formation inhibitors, primary screen, PAO1 strain, BacTiter-Glo luminescence, LB-PBS (AID 1144); conditions: 12 h, higher = more signal
[4] = CREB reporter modulators without forskolin, primary screen, cell-based, PC12, CRE-LacZ reporter, unstimulated (AID 1145); conditions: no forskolin, luminescence, 4.5 h, higher = more signal, called active from +8 up or from −8 down
[5] = CREB reporter modulators under forskolin, primary screen, cell-based, PC12, CRE-LacZ reporter, forskolin-stimulated (AID 1146); conditions: luminescence, 4.5 h, higher = more signal, called active from +8 up or from −8 down;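 also: PC12 cells with 6xCRE LacZ reporter stimulated by forskolin 10 µM; beta-galactosidase reporter signal reflecting CREB driven transcription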
[6] = target: Streptavidin (Streptomyces avidinii) (UniProt P22629); experiment: streptavidin binders on small-molecule microarray, primary screen, artefact control for SMM compound annotation, biophysical, 635/667 nm fluorescence (AID 1147); conditions: streptavidin binding, higher = more signal;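 also: signal reflects streptavidin binding to arrayed compounds as a control protein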
Sequence of Streptavidin (Streptomyces avidinii) (P22629 whole entry, looked up): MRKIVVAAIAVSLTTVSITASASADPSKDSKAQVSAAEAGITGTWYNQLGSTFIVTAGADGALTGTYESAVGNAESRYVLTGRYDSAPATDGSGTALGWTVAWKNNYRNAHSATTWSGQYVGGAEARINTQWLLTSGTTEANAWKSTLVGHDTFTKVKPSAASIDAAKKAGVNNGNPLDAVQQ

[7] = small-molecule binders of probe aInhba, primary screen, biochemical, small-molecule microarray, 635/667 nm fluorescence (AID 1148); conditions: higher = more signal;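 also: score merges 667nm spot fluorescence with signal-to-noise for antibody binding to printed compounds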
Torsin-1A (Homo sapiens) [8] = target: Torsin-1A (Homo sapiens) (UniProt O14656); experiment: torsin A binders from cell lysate, primary screen, small-molecule microarray, wild-type, 635/667 nm (AID 1149); conditions: COS7 hTOR1A-WT lysate, 635 nm fluorescence, higher = more signal
Sequence of Torsin-1A (Homo sapiens) (O14656 whole entry, looked up): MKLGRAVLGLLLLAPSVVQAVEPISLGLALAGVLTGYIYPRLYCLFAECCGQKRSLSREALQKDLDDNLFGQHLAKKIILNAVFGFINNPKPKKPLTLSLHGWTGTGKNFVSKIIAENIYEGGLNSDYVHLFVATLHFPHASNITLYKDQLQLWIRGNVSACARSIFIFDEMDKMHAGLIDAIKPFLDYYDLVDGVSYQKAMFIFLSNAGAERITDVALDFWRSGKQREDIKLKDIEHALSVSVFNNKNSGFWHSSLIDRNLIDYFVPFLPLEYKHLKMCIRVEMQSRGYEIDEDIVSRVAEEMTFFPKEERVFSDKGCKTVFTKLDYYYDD

Torsin-1A (Homo sapiens) [9] = target: Torsin-1A (Homo sapiens) (UniProt O14656); experiment: small-molecule binders of mutant TOR1A in lysate, primary screen, cell lysate, small-molecule microarray, COS7 lysate, 635/667 nm fluorescence (AID 1150); conditions: COS7 hTOR1A mutant lysate, 635 nm fluorescence, higher = more signal;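 also: score pools 667 nm emission and signal to noise measuring lysate protein binding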
[10] = system: Sonic hedgehog protein (Shh); experiment: small-molecule binders of Shh protein, primary screen, biochemical, small-molecule microarray, 635/667 nm fluorescence (AID 1151); conditions: small-molecule microarray binding, 635 nm fluorescence; higher = more signal;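 also: Shh protein binding to compounds spotted on small-molecule microarray slides; score combines spot fluorescence intensity with signal-to-noise across triplicate slides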

Row | SMILES | composite z-score [1] | z-score [2] | z-score [3] | z-score [4] | z-score [5] | composite z-score [6] | composite z-score [7] | composite z-score (Torsin-1A (Homo sapiens) [8]) | composite z-score (Torsin-1A (Homo sapiens) [9]) | composite z-score [10]
1 | CN1C(=O)C2C=CC(C(O)C(c3ccccc3)c3ccccc3)N(Nc3ccccc3)C2C1=O (stereo not given) | 0.35 | -1.91 (inactive) | -0.437 (inactive) | -0.14 (inactive) | 0.574 (inactive) | 1.49 | 0.0857 | 0.096 | 0.585 | 0.424
2 | C=CCNC(=O)[C@@H]1[C@H]2C(=O)O[C@H](c3ccccc3)[C@H](c3ccccc3)N2[C@H](c2ccccc2OCCO)[C@@]12C(=O)N(C(=O)OCCOC)c1ccc(C#CCC(C(=O)OC)C(=O)OC)cc12 | 0.978 | -5.68 (inactive) | 0.0376 (inactive) | -0.195 (inactive) | -0.569 (inactive) | 1.63 | 0.86 | 0.612 | 1.56 | 2.04
3 | C=CCC(OC(C)=O)[C@@H]1[C@@H](N(Cc2cc3ccccc3o2)C(=O)c2cccc3ccccc23)c2cc(OCCCO)ccc2N1C(=O)Cc1ccc2ccccc2c1 (stereo not given in full) | 0.0744 | -1.62 (inactive) | 0.303 (inactive) | 0.992 (inactive) | -0.333 (inactive) | 0.435 | -0.0589 | -0.213 | -0.146 | 0.191
4 | O=C(NCC(O)CO)[C@@]1(Cc2ccccc2)COC(c2ccc(OCCCO)cc2)=N1 (stereo not given in full) | 0.0149 | -0.0858 (inactive) | 0.741 (inactive) | 0.895 (inactive) | -0.18 (inactive) | -0.131 | 0.124 | -0.0598 | 0.0184 | -0.342
5 | C=C(/C(=C/C[C@@H](OC(=O)c1ccncc1)c1ccc(CO)o1)c1cc(C(=O)OC)ccc1OC)C(C)C | 0.569 | -0.82 (inactive) | -0.0553 (inactive) | 8.87 (active) | 3.69 (inactive) | 0.229 | 0.0633 | 1.24 | 0.946 | 1.2
6 | CC(C)OC(=O)C1=CCC(c2cccc(Cl)c2)O1 (stereo not given) | -0.593 | -5.17 (inactive) | -2.12 (inactive) | -0.471 (inactive) | -0.154 (inactive) | 0.245 | -0.191 | 1.07 | -0.268 | -1.49
7 | CCOC(=O)C1=C[C@@H](C(C)(C)C)N(S(=O)(=O)c2ccc(C)cc2)[C@H]1c1ccc(Cl)c(Cl)c1 | 0.28 | -4.01 (inactive) | 0.599 (inactive) | 0.229 (inactive) | 0.303 (inactive) | 1.04 | 0.196 | 0.126 | 0.837 | 0.202
8 | O=c1cccc(-c2ccc3ccccc3c2)o1 | -0.0955 | -2.3 (inactive) | 0.787 (inactive) | 0.425 (inactive) | 0.0815 (inactive) | 0.351 | -0.025 | -0.0735 | -0.0223 | 0.27
9 | O=C1OCC=C[C@H]2OC34C=CCN(c5ccc6ccccc6c5)C(=O)[C@H]3N(CCO)C(=O)[C@@H]4[C@@H]12 (stereo not given in full) | -1.26 | -0.168 (inactive) | 1.89 (inactive) | 1.14 (inactive) | 0.492 (inactive) | -0.74 | -0.0427 | -2.04 | -2.02 | -0.25
10 | C=CCC(OC(C)=O)[C@@H]1[C@@H](N(Cc2cc3ccccc3o2)C(=O)c2ccc(-c3ccccc3)cc2)c2cc(OCCCO)ccc2N1C(=O)Cc1ccc2ccccc2c1 (stereo not given in full) | -0.172 | 0.0758 (inactive) | 0.19 (inactive) | 1.85 (inactive) | 0.874 (inactive) | 0.0693 | 0.0963 | -0.635 | -0.0864 | -0.076
11 | O=C1C2C=CC(C(O)c3cccc4ccccc34)N(n3cnnc3)C2C(=O)N1Cc1ccccc1 (stereo not given) | 1.24 | 0.251 (inactive) | 0.878 (inactive) | 0.425 (inactive) | 0.972 (inactive) | 0.225 | 1.28 | 0.104 | -0.0432 | 0.177
12 | COc1ccc([Si](C)(C)[C@@H]2[C@@H](CCO)O[C@]3(C(=O)N(Cc4cccc(N5CCCCC5=O)c4)c4ccccc43)[C@H]2C)cc1 | -0.0438 | -7.9 (inactive) | 0.671 (inactive) | 15.5 (active) | 0.456 (inactive) | -0.276 | -0.024 | 0.38 | 0.965 | 1.27
13 | COCCOC(=O)N1C(=O)[C@@]2(c3cc(C#CCCO)ccc31)[C@H](C(=O)NC[C@H](O)c1ccccc1)[C@H]1C(=O)O[C@H](c3ccccc3)[C@H](c3ccccc3)N1[C@@H]2c1ccc(OCCO)cc1 | 0.041 | -3.14 (inactive) | -1.71 (inactive) | -1.97 (inactive) | -1.18 (inactive) | 0.738 | 0.0444 | 0.269 | 0.126 | 1.85
14 | CCN(CC)c1ccc(N2CC=CC34O[C@@H]5C=CCOC(=O)[C@@H]5[C@H]3C(=O)N(CCCCCO)[C@@H]4C2=O)cc1 (stereo not given in full) | -0.253 | -0.286 (inactive) | 0.555 (inactive) | 1.57 (inactive) | -0.0409 (inactive) | -0.93 | -0.186 | 1.03 | 1.06 | 0.146
15 | COCCOC(=O)N1C(=O)[C@@]2(c3cc(C#CCC(C(=O)OC)C(=O)OC)ccc31)[C@H](c1ccc(OCCO)cc1)N1[C@H](c3ccccc3)[C@H](c3ccccc3)OC(=O)[C@H]1[C@@H]2C(=O)NC[C@H](O)c1ccccc1 | 0.354 | -1.84 (inactive) | -1.29 (inactive) | -1.56 (inactive) | -0.526 (inactive) | 0.521 | 0.281 | 1.72 | 1.18 | 2.14
16 | O=C1O[C@@H](c2ccccc2)[C@@H](c2ccccc2)N2[C@@H](c3ccccc3OCCO)[C@]3(C(=O)Nc4ccc(C#CC5(O)CCCCCC5)cc43)[C@@H](C(=O)NC[C@H](O)c3ccccc3)[C@H]12 | 0.602 | -6.25 (inactive) | 0.813 (inactive) | 0.0776 (inactive) | 1.12 (inactive) | 0.329 | 1.09 | -0.179 | 0.251 | 2.17
17 | CO[C@H]1O[C@H](CO)[C@@H](OC(=O)Nc2ccc(C(F)(F)F)cc2)[C@H](OC(=O)Nc2ccccc2)[C@@H]1OC(=O)Nc1ccccc1 | 0.534 | -3.7 (inactive) | 0.724 (inactive) | 0.904 (inactive) | -1.01 (inactive) | 1.08 | -0.0538 | 0.146 | -0.0359 | 0.934
18 | O=C(CS)NCCCCCNC(=O)[C@H]1C[C@H]2C(=O)N[C@@H](Cc3ccccc3)C(=O)N2[C@H]1c1cccc(OCCO)c1 | 0.306 | -0.178 (inactive) | -0.388 (inactive) | 0.696 (inactive) | -0.0595 (inactive) | -0.304 | 0.0439 | 0.88 | 0.822 | 1.83
19 | O=C1OCCC/C=C\[C@H]2OC34C=CCN(Cn5nnc6ccccc65)C(=O)[C@H]3N(CCCO)C(=O)[C@@H]4C12 (stereo not given in full) | -0.8 | 0.464 (inactive) | -0.354 (inactive) | -0.623 (inactive) | 0.168 (inactive) | -1.29 | -0.182 | -2.04 | 1.14 | -0.144
20 | COc1ccc([Si](C)(C)[C@@H]2[C@@H](CCO)O[C@]3(C(=O)N(Cc4ccccc4)c4ccc(N(C=O)c5ccccc5)cc43)[C@H]2C)cc1 | 0.155 | -5.23 (inactive) | -1.1 (inactive) | 4.18 (inactive) | -0.336 (inactive) | -0.0047 | -0.0762 | 0.353 | 0.188 | 1.26
21 | O=C1C2C=CC(C(O)c3ccc(-c4ccccc4)s3)N(Nc3ccccc3F)C2C(=O)N1c1ccccc1 (stereo not given) | 0.26 | 0.0093 (inactive) | -0.729 (inactive) | 0.629 (inactive) | 0.383 (inactive) | 1.06 | -0.205 | 0.254 | 0.404 | 0.433
22 | C=CCOC(=O)[C@@H]1[C@H]2C(=O)O[C@H](c3ccccc3)[C@H](c3ccccc3)N2[C@H](c2ccc(OCCOC(=O)[C@H]3C[C@H]4C(=O)N[C@@H](CC(C)C)C(=O)N4[C@H]3c3cccc(OCCO)c3)cc2)[C@@]12C(=O)Nc1ccc(I)cc12 | 0.289 | -2.48 (inactive) | -0.174 (inactive) | 0.419 (inactive) | -0.0639 (inactive) | 0.332 | 0.247 | 1 | 1.15 | 2.06
23 | O=c1cccc(-c2ccccc2)o1 | -0.299 | 0.423 (inactive) | 1.55 (inactive) | -0.723 (inactive) | 0.137 (inactive) | -0.386 | -0.204 | 0.0936 | 0.274 | -0.379
24 | O=S(=O)(NCCCO)c1ccc(Br)cc1 | 0.191 | -1.52 (inactive) | -0.658 (inactive) | -0.198 (inactive) | -0.472 (inactive) | 0.587 | -0.024 | 0.729 | 0.783 | 0.533
25 | CC(C)CNC(=O)[C@@]1(C)c2ccccc2C(=O)N(C(C)C)[C@H]1c1ccc(CO)cc1 | -0.16 | 1.09 (inactive) | 0.15 (inactive) | -0.179 (inactive) | -0.568 (inactive) | -1.36 | -0.187 | -0.633 | -1.63 | -0.542
26 | [N-]=[N+]=NCc1ccccc1C[C@]1(C(=O)NCc2ccccc2)COC(c2ccc(OCCCO)cc2)=N1 | -0.0113 | -5.27 (inactive) | 0.664 (inactive) | 1.72 (inactive) | 0.232 (inactive) | 0.469 | 0.0301 | -0.328 | 0.784 | -1.13
27 | CN(C)CCCN1C(=O)[C@@]2(c3ccc([N+](=O)[O-])cc3)CC(=O)N(C3CCCCC3)[C@@H]2c2ccc(CO)cc21 | 0.131 | -1.79 (inactive) | -1.09 (inactive) | -0.464 (inactive) | -0.477 (inactive) | 0.161 | -0.101 | -0.954 | -0.288 | -0.93
28 | O=C1C2C=CC(C(O)CCc3ccccc3)N(Nc3ccccc3)C2C(=O)N1c1ccccc1 (stereo not given) | 0.742 | 0.267 (inactive) | -0.857 (inactive) | 0.819 (inactive) | -0.0219 (inactive) | 2.32 | 0.372 | 0.143 | 0.82 | -0.365
29 | CCOC(=O)C1=CC[C@@H](c2cccc(Cl)c2)N(S(=O)(=O)c2ccc(C)cc2)[C@H]1c1ccc(C#N)cc1 | 0.473 | -1.1 (inactive) | 0.494 (inactive) | -0.228 (inactive) | 0.119 (inactive) | 1.15 | 0.0627 | 0.384 | 0.788 | 0.741
